Screening data as filed in PubChem.
Sampled rows, rich in hits. Any-hit rate of the full collection: about 11%.
AmpC inh detg: inhibitors of E. coli AmpC beta-lactamase with detergent; Potency, µM (highest dose often 114 µM), for the others: at the top dose activity change, negative = inhibition, usual class: inhibitors; 0.041% of 370,000 active; AmpC hydrolysis of nitrocefin, absorbance 480 nm, 0.01% Triton;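 also: 0% = no-compound wells and -100% = no-enzyme wells; nearly all actives have a fitted effect of over 25% in size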
Target sequence (P00811 whole entry, looked up): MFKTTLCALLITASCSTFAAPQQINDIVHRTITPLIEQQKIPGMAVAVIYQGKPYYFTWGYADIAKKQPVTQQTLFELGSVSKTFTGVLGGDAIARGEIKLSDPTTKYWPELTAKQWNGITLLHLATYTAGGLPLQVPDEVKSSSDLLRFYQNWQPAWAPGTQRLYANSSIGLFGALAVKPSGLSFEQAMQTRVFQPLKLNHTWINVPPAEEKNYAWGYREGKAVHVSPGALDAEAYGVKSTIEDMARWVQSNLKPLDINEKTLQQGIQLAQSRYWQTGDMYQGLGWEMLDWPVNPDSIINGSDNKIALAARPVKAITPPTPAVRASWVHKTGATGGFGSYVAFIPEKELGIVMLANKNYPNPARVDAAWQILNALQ
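20 mM phosphate pH 7.0 + 0.01% (detergent screen) or 0.0001% Triton X-100; 5.3 nM AmpC reagent; cpd preinc 15 min RT; nitrocefin (800 uM stock) to start; A480 q20 s × 4 min; Activity was normalised to no-enzyme and no-compound control wells.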
AmpC no deterg: inhibitors of E. coli AmpC beta-lactamase without detergent. AmpC nitrocefin hydrolysis, absorbance 480 nm, 0.0001% Triton. Potency, µM (doses to about 57.1 µM), inactives show top-dose activity change, negative = inhibition, most hits filed as inhibitors. 0.52% of 330,000 active. AID 485341;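 also: plate controls were no compound for no effect and no enzyme for full effect; nearly all actives have a fitted effect of over 20% in size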
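AmpC (5.3 nM in the dispensed reagent) in 20 mM phosphate pH 7.0 with 0.01% (detergent screen) or 0.0001% Triton X-100 was preincubated with compounds for 15 min at room temperature. Nitrocefin was then added from an 800 uM solution, and hydrolysis was followed at 480 nm.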
AMA1-RON2 inh: disrupts binding of P. falciparum AMA1 to RON2; Potency, µM (series often up to 58.2 µM), inactives show at the top dose activity change, negative = inhibition, hits mostly inhibitors; AlphaScreen AMA1-biotinylated RON2 peptide binding; 0.2% of 360,000 active;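 also: 0% = vehicle wells and -100% = peptide control; nearly all actives have a fitted effect of over 45% in size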
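AMA1 (3D7) with his tag at 25 nM final met compounds first, then biotinylated RON2 peptide at 25 nM; detection used donor plus acceptor beads, 10 µg/mL apiece, read by AlphaScreen after 30 min at room temperature.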
Pf growth 96h: inhibits malaria parasite growth, 96 h. P. falciparum luciferase reporter growth, 96 h. Potency, µM (doses to about 28.7 µM), inactives show at the highest dose activity change, negative = inhibition, hits mostly inhibitors. 6.9% of 320,000 active
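Erythrocytes infected with luciferase-expressing P. falciparum were dispensed at 2% hematocrit and 0.05% parasitemia (final), then incubated with compounds 96 hours at 37 C in 5% CO2. Luminescence after detection reagent addition reported growth.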
HCV inhibitor: inhibitors of hepatitis C virus infection. Huh7.5.1 HCVcc-Cre infection, luciferase reporter, 44 h. Potency, µM (highest dose often 41.8 µM), for the others: top-dose activity change, negative = inhibition, usual class: inhibitors. 3.4% of 340,000 active
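Whole-lifecycle infectious HCVcc-Cre system; cells 1,000/well, compound then virus (~0.5 moi) added 4 h after plating, 44 h culture. Luciferase read 15 sec following 15 min substrate incubation, room temp.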
Pf growth 48h: inhibits P. falciparum growth in the first generation, 48 h; Potency, µM (series often up to 28.7 µM), for the others: at the highest dose activity change, negative = inhibition, usual class: inhibitors; AID 504832; 5.9% of 310,000 active; P. falciparum luciferase growth in erythrocytes, 48 h
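Growth was read as firefly luciferase luminescence after a 48 h, 37 C, 5% CO2 exposure of compounds to reporter-bearing P. falciparum cultures (0.1% parasitemia, 2% hematocrit final) in Albumax-supplemented RPMI 1640.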
The depositor's hits bear a star; ? = inconclusive; · = not tested or not shown; [ ] = dose if it differs, or a comment. Calls follow the shape of the dose curve; as a rule, active = well fitted curve in the direction sought with a large enough effect; inconclusive = small, poorly fitted or top-dose-only effect, or another doubt; inactive = no such curve, though single readings can be large; an effect the other way counts as inactive or inconclusive. Unless noted, % is scaled to controls: 0 for no effect and ±100 for the full control effect; potency is read from the fitted curve at half-maximal effect.

SMILES	AmpC inh detg	AmpC no deterg	AMA1-RON2 inh	Pf growth 96h	HCV inhibitor	Pf growth 48h
COc1cc(OC)c2c(C)cc(=O)oc2c1C(CCN1CCN(c2ccccc2)CC1)c1ccc2c(c1)OCO2 (stereo not drawn)	-6%	37%	-24%	2.1µM*	?	3.3µM*
COc1ccc(NC(=O)C2=C(C)C(=O)OC23CCN(C(C)C)CC3)cc1Cl	0%	·	·	·	·	·
COc1ccc(-c2cc(C(C)=O)c(C)n2CCC(=O)Nc2ccc(C)cc2Cl)cc1	2%	·	·	·	·	·
COc1cc(NC(=S)NN2CCN(C)CC2)cc(OC)c1OC	-5%	-21%	-11%	-2%	15%	-8%
Cc1ccc2cc(CN(Cc3ccco3)C(=O)NC3CCCCC3)c(=O)[nH]c2c1C	-8%	-2%	-6%	-14%	?	12µM*
O=C(Nc1cccc(Cl)c1)C1CCN(c2nc3ccccc3nc2C(F)(F)F)CC1	2%	·	·	·	·	·
COc1cc(OC)c2c(-c3ccccc3)cc(=O)oc2c1C(CCN1CCOCC1)c1ccc2c(c1)OCO2 (stereo not drawn)	·	207%	?	·	32%[8.37 µM]	·
CCOC(=O)c1cc(-c2ccc(F)cc2)n(CCC(=O)NC2CCN(Cc3ccccc3)CC2)c1C	1%	218%	-10%	?	4µM*	?
N#Cc1cccc(NC(=O)C2CCN(S(=O)(=O)c3ccc4[nH]c(=O)ccc4c3)CC2)c1	1%	·	·	·	·	·
CN(C)c1ccc(C(=O)N2CCCC2)cc1	5%	-13%	9%	12µM*	3%	43%
O=S(=O)(NCCOc1ccccc1Cl)c1ccc2oc3ccccc3c2c1	·	·	9%	·	-22%	·
CCCCNc1c(-c2ccc(OC)c(SC3CCCCC3)c2)nc2ccc(Cl)cn12	·	-14%	8%	·	7%	·
CCOc1ccc2[nH]c3c(NCC(C)C)ncnc3c2c1	-8%	-22%	-17%	1.7µM*	?	2.3µM*
Cc1ccccc1N=C1NC(=O)C(CO)(CO)S1	-10%	-8%	6%	-35%	14%	-5%
N#Cc1c(N2C(=O)Nc3ccccc3N2O)sc2c1CCCCCC2	-9%	-14%	-9%	9.3µM*	20%	-25%
CCOC(=O)Cn1c(=O)oc2cc(S(=O)(=O)N3CCN(c4cccc(C)c4)C(C)C3)ccc21 (stereo not drawn)	-10%	·	·	·	·	·
COc1ccc(C2=C(N3CCN(c4cccc(C)c4C)CC3)c3ccccc3C2=O)cc1	15%	·	·	·	·	·
COc1cccc(CC2(CO)CCN(Cc3cccn3-c3cccnc3)CC2)c1	-5%	20%	-6%	?	-1%	-10%
CC(C)Oc1ccc(CNC(=O)Cn2c(=O)c3cccn3c3cccnc32)cc1	4%	-8%	5%	15µM*	-18%	17%
O=C(CCC1CCCCC1)NCCN1C2=NC[C@@H](Cc3ccccc3)N2C[C@H]1Cc1ccc(O)cc1	9%	52%	3%	2.3µM*	-8%	?
COC(=O)c1[nH]c2ccccc2c1NC(=O)CCN1CCN(C2CCCCC2)CC1	?	-8%	·	4%	·	-16%
COc1ccc(-c2onc(C)c2-c2ccc(C(=O)OC(C)C)o2)c(O)c1	-5%	-22%	-4%	-9%	6.3µM*	1.3µM*
CCCCN=C1NN=C(c2cccc([N+](=O)[O-])c2)CS1	-12%	-32%[11.4 µM]	35%	8%	-11%	-14%
Fc1ccc(NCc2ccccc2-c2nnc(-c3ccccc3Cl)o2)cc1Cl	12%	·	·	·	·	·
Cc1noc(C)c1COc1ccc(C(=O)NCc2ccccn2)cc1	?	-15%	-4%	9.3µM*	16%	1%
COC(=O)CN1CCN(C(c2ccccc2)c2ccccc2)CC1	?	40%	-1%	5%	-13%	-5%
O=C1OC(C(=O)Nc2cc(C(F)(F)F)ccc2Cl)Cc2ccccc21 (stereo not drawn)	-5%	·	·	·	·	·
C[C@H]1CN=C2N(CCNC(=O)CCC3CCCCC3)[C@H](Cc3ccc(O)cc3)CN21	6%	-17%	-6%	12µM*	0%	5%
Cc1nc2c(C(=O)NC(C)c3ccccc3)cnn2c(C)c1Cc1ccccc1 (stereo not drawn)	-2%	·	·	·	·	·
